This is an account of results in PubChem BioAssay (NCATS).

SMILES strings stand for the structures. Results filed as inconclusive are left out. Active and inactive are the calls of the source. The call rests on the fitted dose curve; in most records, active means well fitted cell-killing curve with a large enough effect; inconclusive means small, poorly fitted or top-dose-only effect, or effect the other way; inactive means no such curve, though single readings can be large or run the other way.
Potency means the concentration at half of the fitted maximal effect.

The nature of this test: Quantitative High-Throughput drug screen in 47 multiple myeloma cell lines against the NCATS MIPE library collection: XG6_PLB cell viability assay (AID 1919865). Further: nearly all actives have a fitted effect of over 40% in size. The following applies: XG6 myeloma viability, CellTiter-Glo ATP luminescence, 48 h; series mostly up to 45.8 µM. The gist of the method: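 500 cells/well; MIPE 4.0 drugs pin-transferred; 48 h, 37C, 5% CO2. CellTiter-Glo, 5 min RT, luminescence. Controls: DMSO 100%, media 0%.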
A general note: ATP-based viability assays read luminescence as a measure of living cells.
Take `O=C(Nc1nc2cccc(-c3ccc(CN4CCS(=O)(=O)CC4)cc3)n2n1)C1CC1`: the Potency is 16600 nM (active). With `CCC[C@H](NC(=O)C(C#N)=Cc1cccc(Br)n1)c1ccccc1`, the Potency was 2350 nM (active). To `CC(NCc1ccc2c(c1)nc(NC(=O)c1ccc(-c3cn[nH]c3)s1)n2CC(C)(C)O)C(C)(C)C` (stereo not given) belongs 235 nM (active). To `CNC(=O)c1c(F)cccc1Nc1nc(Nc2cc3c(cc2OC)CCN3C(=O)CN(C)C)nc2[nH]ccc12` belongs 2350 nM (active).

Turning to `CC(C)CC(=O)Nc1n[nH]c2c1CN(C(=O)C1CCN(C)CC1)C2(C)C`, the Potency is 935 nM (active). As to `COc1cc2c(cc1-c1c(C)noc1C)ncc1[nH]c(=O)n([C@H](C)c3ccccn3)c12`, the Potency was 5260 nM (active).

As to `COc1cc(=C2C=c3ccccc3=N2)[nH]c1=Cc1[nH]c(C)cc1C`, the Potency is 5900 nM (active).

For the molecule `Nc1nc(Nc2ccc(S(N)(=O)=O)cc2)nn1C(=O)c1c(F)cccc1F`, the Potency is 2350 nM (active). With `O=C(Nc1cn[nH]c1-c1nc2ccc(CN3CCOCC3)cc2[nH]1)NC1CC1` the figure was 743 nM (active); with `C[C@@]12O[C@@H](C[C@]1(O)CO)n1c3ccccc3c3c4c(c5c6ccccc6n2c5c31)CNC4=O`, 209 nM (active).

As to `O=C(NCCCNc1nc(Nc2cccc(NC(=O)N3CCCC3)c2)ncc1I)c1cccs1`, the Potency was 1320 nM (active). `CN1CCN(Cc2ccc(NC(=O)Nc3ccc(Oc4cc(NC(=O)C5CC5)ncn4)cc3)cc2C(F)(F)F)CC1`: the Potency was 148 nM (active).

As for `C=CC(=O)Nc1cc2c(Nc3ccc(F)c(Cl)c3)ncnc2cc1OCCCN1CCOCC1`, the Potency is 1660 nM (active).

With `CC(C)c1ccc(Cn2ccc3c4c(N)nc(NC5CC5)nc4ccc32)cc1`, the Potency is 5260 nM (active). With `Cc1ccc(-c2ncn(-c3ccc(Nc4nccc(-c5cccc(N6CCOCC6)c5)n4)cc3)n2)cn1` the figure was 132 nM (active). With `CC[C@@]1(O)C(=O)OCc2c1cc1n(c2=O)Cc2cc3cc(O)ccc3nc2-1` the figure was 13.2 nM (active). With `c1cc(-c2cnn3cc(-c4ccc(OCCN5CCCCC5)cc4)cnc23)ccn1` the figure was 4180 nM (active); with `CC(C)c1cnn2c(NCc3ccccc3)cc(N[C@@H](CO)[C@H](O)CO)nc12`, 235 nM (active). Regarding `C[C@@H](Oc1cc(-c2cnn(C3CCNCC3)c2)cnc1N)c1c(Cl)ccc(F)c1Cl`, the Potency is 2350 nM (active). Regarding `COc1cccc2nc(-c3cccs3)nc(NN3C(=O)C=C(C)C3=O)c12`, the Potency was 83.3 nM (active).
